Measurements: the supplement of paper PMC13380429

What follows are compounds tested on Vero E6 infected with SARS-CoV-2 (assay: SARS-CoV-2 infection rate relative to infected DMSO; higher = more infection, active = 60 or less). Conditions: 24 h.

Compound	SARS-CoV-2 infection rate
c1ccc(-c2n[nH]cc2-c2ccnc3ccccc23)nc1 (10 µM)	114% (inactive)
CC[C@H](c1ccc(O)cc1)[C@@H](CC)c1ccc(O)cc1 [hexestrol] (10 µM)	102% (inactive)
CC(=O)Nc1cccc2c1c(Sc1ccc(Cl)cc1)c(C)n2CC(=O)O (10 µM)	97% (inactive)
Cc1cc(-n2c(=O)[nH]c(=O)n(C)c2=O)ccc1Oc1ccc(SC(F)(F)F)cc1 [toltrazuril] (10 µM)	107% (inactive)
CN(CCOc1ccc(NS(C)(=O)=O)cc1)CCc1ccc(NS(C)(=O)=O)cc1 [dofetilide] (10 µM)	112% (inactive)
NC[C@@H]1CC[C@@H](N)[C@@H](O[C@H]2[C@H](O)[C@@H](O[C@H]3O[C@H](CO)[C@@H](O)[C@H](N)[C@H]3O)[C@H](N)C[C@@H]2N)O1 [dibekacin] (10 µM)	103% (inactive)
O=C(O)c1nn(Cc2ccc(Cl)cc2Cl)c2ccccc12 [lonidamine] (10 µM)	110% (inactive)
O=C(/C=C/c1ccc(O)c(O)c1)O[C@@H]1C[C@](O)(C(=O)O)C[C@@H](O)[C@H]1O [chlorogenic-acid] (10 µM)	112% (inactive)
CC(=O)[C@H]1CC[C@H]2[C@@H]3CC[C@H]4C[C@](C)(O)CC[C@]4(C)[C@H]3CC[C@]12C [ganaxolone] (10 µM)	104% (inactive)
O=C(/C=C/c1ccc(O)c(O)c1)c1ccc(O)cc1O [butein] (10 µM)	106% (inactive)
FC(F)c1nc2ccccc2n1-c1nc(N2CCOCC2)nc(N2CCOCC2)n1 (10 µM)	108% (inactive)
C[C@@H]1CCN(C(=O)CC#N)C[C@@H]1N(C)c1ncnc2[nH]ccc12 (10 µM)	106% (inactive)
COc1ccc(Cn2ccc3ccc(C(=O)NO)cc32)cc1 (0.833333 µM)	111% (inactive)
COc1ccc(Nc2nccc(NCCO)n2)cc1 [cardiogenol-C] (10 µM)	100% (inactive)
O=C1[C@H](CC[C@H](O)c2ccc(F)cc2)[C@@H](c2ccc(O)cc2)N1c1ccc(F)cc1 [ezetimibe] (10 µM)	110% (inactive)
CNCCN(C)Cc1c[nH]nc1-c1ccc(O[C@H]2C[C@H](OCCC3CCOCC3)C2)cc1 (10 µM)	108% (inactive)
CCC(=O)O[C@@](Cc1ccccc1)(c1ccccc1)[C@@H](C)CN(C)C [levopropoxyphene] (10 µM)	109% (inactive)
CO/N=C(\C(=O)N[C@@H]1C(=O)N2C(C(=O)O)=C(COC(N)=O)CS[C@H]12)c1ccco1 (10 µM)	98.5% (inactive)
NC(=O)c1ccc[n+]([C@@H]2O[C@H](COP(=O)([O-])OP(=O)(O)OC[C@H]3O[C@@H](n4cnc5c(N)ncnc54)[C@H](O)[C@@H]3O)[C@@H](O)[C@H]2O)c1 [nadide] (10 µM)	94% (inactive)
O=Nc1c(O)[nH]c2c(Cl)c(Cl)ccc12 (10 µM)	93.5% (inactive)

Compound	SARS-CoV-2 infection rate
C[C@H](NC(=O)C(C)(C)Oc1ccc(C(F)(F)F)cn1)[C@@H](Cc1ccc(Cl)cc1)c1cccc(C#N)c1 [taranabant] (10 µM)	101% (inactive)
COc1cc2c(cc1OC)CN(CCc1ccc(NC(=O)c3cccc4c(=O)c5cccc(OC)c5[nH]c34)cc1)CC2 [elacridar] (10 µM)	102% (inactive)
CN1C(C(=O)Nc2ccccn2)=C(O)c2sc(Cl)cc2S1(=O)=O [lornoxicam] (10 µM)	97% (inactive)
Cc1cc(-c2nc(C(=O)Nc3cn(C4CCOCC4)nc3C(N)=O)co2)ccn1 (10 µM)	118% (inactive)
Cc1oc2nc3c(c(NC(=O)CN4CCCC4=O)c2c1C)CCCC3 (10 µM)	103% (inactive)
CC=C1C(=O)C[C@H]2[C@@H]3CCC4=CC(=O)CC[C@]4(C)[C@H]3CC[C@]12C (10 µM)	91% (inactive)
CO[C@@H](C)Cn1c(=O)n(C)c2cnc3ccc(-c4cncc(C(C)(C)O)c4)cc3c21 (10 µM)	112% (inactive)
c1ccc(CCCCN2CCC(c3ccccc3)CC2)cc1 (10 µM)	73.5% (inactive)
O=S(=O)(F)Cc1ccccc1 [phenylmethylsulfonyl-fluoride] (10 µM)	95% (inactive)
O=C(c1ccc(CN2CCOCC2)cc1)N1CCN(C2CC2)CC1 [bavisant] (10 µM)	100% (inactive)
O=c1[nH]c2ccccc2n1C1CCN(CCCC(c2ccc(F)cc2)c2ccc(F)cc2)CC1 [pimozide] (10 µM)	66.5% (inactive)
O=c1c(-c2ccccc2)c1-c1ccccc1 [diphencyprone] (10 µM)	100% (inactive)
C=C1/C(=C\C=C2/CCC[C@]3(C)[C@@H]([C@H](C)CCCC(C)C)CC[C@@H]23)C[C@@H](O)C[C@@H]1O [alfacalcidol] (10 µM)	98% (inactive)
CN1CCCN=C1/C=C/c1cccs1 [pyrantel-pamoate] (10 µM)	93.5% (inactive)
CCC(CC)C(c1ccc(Nc2nc3ccccc3s2)cc1)n1cncn1 (stereo not given) [talarozole] (10 µM)	74.5% (inactive)
O=C(O)Cc1cccnc1C(=O)O [homoquinolinic-acid] (10 µM)	102% (inactive)
COc1cc(NC(=O)c2ccccn2)ccc1Cl (10 µM)	96.5% (inactive)
O=S(=O)(N[C@H](CO)C(C(F)(F)F)C(F)(F)F)c1ccc(Cl)s1 [begacestat] (10 µM)	98% (inactive)
OC[C@H]1NCC[C@@H](O)[C@@H]1O [fagomine] (10 µM)	105% (inactive)
Cc1ccc(S(=O)(=O)NC(=O)NN2CCCCCC2)cc1 [tolazamide] (10 µM)	100% (inactive)
